# The whole screen tested about 210,000 compounds, of which about 5,900 (2.8%) were called active. Another 5% or so got no clear call; they are omitted. The call rests on the fitted dose curve; in most records, active means well fitted activation curve with a large enough effect; inconclusive means small, poorly fitted or top-dose-only effect; inactive means no such curve, though single readings can be large or run the other way. Shown is part of a subset that was picked to be rich in actives. A call without a number means that no potency is given here.
# Experiment: qHTS Assay for Enhancers of SMN2 Splice Variant Expression; further: nearly all actives have a fitted effect of over 55% in size
# Conditions: HEK293 SMN2-luciferase splicing reporter, luminescence, 30-36 h; series mostly up to 46.1 µM
# Procedure, shortened: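 HEK293 cells carry an SMN2 minigene-luciferase reporter in which exon 7 inclusion puts luciferase in frame. Cells were seeded at 2000 cells/well, attached for 10-12 hours, then exposed to compounds for 30-36 hours at 37C before ONE-Glo luminescence.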
# Potency means the concentration at half of the fitted maximal effect.
row,Structure (SMILES),Potency
1,Cc1cc(C)c(NC(=O)c2cc3sc(Cl)cc3n2C)c(C)c1,inactive
2,Cc1ccc(-c2nnc3c4ccccc4c(C)nn23)cc1NC(=O)c1cccc(Br)c1,inactive
3,CC(C)CC(=O)NC(=S)NCc1ccccc1,inactive
4,CCOc1ccccc1NC(=O)Cn1c(=O)n(-c2cccc(C)c2)c(=O)c2c1c1cc(OC)ccc1n2C,inactive
5,C/C(=N/NC(=O)CCc1ccccc1)c1ccco1,inactive
6,COc1ccc(C(=O)NC(=S)Nc2ccc(Cl)cn2)cc1OC,inactive
7,CCN(CC)S(=O)(=O)c1ccc2c(c1)N(CC(=O)NCc1ccccc1)C(=O)CS2,inactive
8,COc1ccc(C)cc1N(CC(=O)N1CCC(C)CC1)S(=O)(=O)c1ccc(C)cc1,inactive
9,O=C(Nc1ccc(Cl)cn1)c1ccc2c(c1)OCCO2,2.51 µM (active)
10,Cc1ccccc1C(=O)NCc1nc(-c2ccc(Cl)cc2)no1,inactive
11,COc1ccc(-n2c(SC)nc3sc4c(c3c2=O)CCN(C(C)=O)C4)cc1,inactive
12,Cc1cccc(NC(=O)CSc2nnc(CNC(=O)c3cccc(C)c3)n2-c2ccccc2)c1,inactive
13,O=C1CC(c2nnc(Cc3ccc(Cl)cc3)o2)CN1c1ccccc1 (stereo not given),inactive
14,O=C(c1ccc(F)cc1)N1CCCC(c2nc(-c3cccs3)no2)C1 (stereo not given),inactive
15,O=c1c(Cl)c(NC2CC2)cnn1-c1ccccc1,inactive
16,COc1ccc(-c2nn3c(-c4ccccc4)nnc3s2)cc1OC,inactive
17,Cc1ccc2nc(COc3ccc(N(C)S(=O)(=O)c4ccccc4)cc3)cc(=O)n2c1,inactive
18,Cc1cc(C)c(NC(=O)CCc2c(C)nc3c(c(C)nn3C(C)(C)C)c2C)c(C)c1,inactive
19,CCOc1ccc(S(=O)(=O)c2cn(Cc3ccccc3)c3ccc(OCC)cc3c2=O)cc1,inactive
20,COc1cc(OC)cc(-c2nc(=S)n3ccsc3n2)c1,inactive
21,COc1ccc(N2CCN(Cc3nc4c(c(=O)[nH]c(=O)n4C)n3Cc3ccc(Cl)cc3)CC2)cc1,inactive
22,CCCc1cc(=O)n2[nH]c(NCc3ccc(CC)cc3)nc2n1,inactive
23,COc1cccc2sc(NNC(=O)c3nc4ccccc4s3)nc12,inactive
24,COc1ccc(-c2noc(CSc3nnc(-c4ccccc4)n3-c3ccc(F)cc3)n2)c(OC)c1,inactive
25,CCOc1ncccc1C(=O)OCc1cn2cc(Cl)ccc2n1,inactive
26,CC(=O)NCCc1nc2cc(NC(=O)c3ccccc3)ccc2n1C,22.4 µM (active)
27,COc1ccc(C(CC(=O)c2ccccc2)S(=O)(=O)c2ccccc2)cc1 (stereo not given),12.6 µM (active)

row,Structure (SMILES),Potency
1,CCOc1cc(/C=C(\C#N)C(=O)Nc2ccccc2C)ccc1OCc1cc(=O)n2nc(CC)sc2n1,inactive
2,Cc1ccc(Cl)cc1NC(=O)C1CCCN(c2cnccn2)C1 (stereo not given),inactive
3,CCOC(=O)c1ccc(NC(=O)CCn2c(=O)oc3ccccc32)cc1,inactive
4,Cc1ccc(-n2nc(C)c(C(=O)O)c2-n2cccc2)cc1,inactive
5,Cc1cnc(NC(=O)CSc2c(Cl)cccc2Cl)s1,inactive
6,Fc1cc(F)c2nc(Nc3nc4c(F)cccc4s3)sc2c1,inactive
7,CCNC(=O)CSc1nc(-c2ccccc2)cs1,inactive
8,O=C(Nc1cccc(NC(=O)c2ccco2)c1)c1cnccn1,inactive
9,Fc1ccc(CSc2nnc(-c3cc4c(s3)-c3ccccc3CC4)o2)cc1,inactive
10,CCCn1c(C)cc(/C=C(\C#N)C(=O)OCC(=O)Nc2cc(OC)c(OC)c(OC)c2)c1C,14.1 µM (active)
11,COc1ccccc1NC(=O)c1oc2ccccc2c1NC(=O)C(C)C,inactive
12,COc1ccccc1-c1noc(CSc2nnc(-c3ccccc3)n2-c2ccc(C)c(C)c2)n1,inactive
13,O=C(NCc1cccs1)c1ccc2c(c1)ncn2C1CCCC1,inactive
14,Cc1ccc(N)cc1-n1c(C)ccc1C,28.2 µM (active)
15,CCN(CC)C(=O)c1ccc(O)c(OC)c1,inactive
16,COc1ccc(/C=C2\NC(=O)[C@@H]3Cc4ccccc4CN3C2=O)cc1,inactive
17,COc1ccc(Cl)cc1-n1c(CCC(=O)O)ccc1-c1ccc(C)cc1,inactive
18,c1ccc(C2=Nc3cccc4cccc(c34)N2)cc1,inactive
19,O=C(Nc1ccn(Cc2ccccc2)n1)c1n[nH]c([N+](=O)[O-])c1Cl,3.16 µM (active)
20,COc1ccc(NC(=O)c2sc(N)nc2-c2ccccc2)cc1,inactive
21,O=C(Nc1ccccc1)c1ccccc1NC(=O)C(F)(F)F,10 µM (active)
22,Nc1ncc(-c2cc3ccccc3oc2=O)s1,15.8 µM (active)
23,COc1ccc(CCNC(=O)c2cn(C)c3ccc(S(=O)(=O)N(C)C4CCCCC4)cc3c2=O)cc1OC,inactive
24,Cc1cnc(NC(=O)C2CCCC2)s1,14.1 µM (active)
25,Cc1ccc(N/C=C/C(=O)c2ccccc2)cc1C,2.51 µM (active)
26,Oc1ccccc1N1CCN(C(=S)NCc2ccccc2)CC1,inactive
27,COC(=O)c1ccc(CSc2ccc3nnc(-c4ccccc4)n3n2)o1,inactive

row,Structure (SMILES),Potency
1,CC(C)C12CN3CC(C(C)C)(CN(C1)C3c1ccc(OCc3ccccc3)cc1)C2=O (stereo not given),inactive
2,CCOc1ccc(CCNC(=O)Cn2nc(CC)n3c(cc4sc(CC)cc43)c2=O)cc1OCC,inactive
3,FC(F)(F)c1cnc(Oc2ccccc2-c2nnc(-c3ccc(Cl)cc3)o2)c(Cl)c1,inactive
4,CCOc1ccc(CNC(=O)C2CCN(c3nnc(-n4cccc4CNc4ccc(C)cc4)s3)CC2)cc1OC,inactive
5,COc1ccc2nc(SCc3ccccc3)nc(C)c2c1,11.2 µM (active)
6,CCCOc1ccc(CNC(=O)C2CCN(c3nn4c(=O)cc(C)nc4s3)CC2)cc1,inactive
7,COc1ccc(-c2nc3c(c(SCC(=O)Nc4ccc(C(=O)O)cc4)n2)Cc2ccccc2O3)cc1,inactive
8,O=C(CSc1nnc(-c2ccco2)n1Cc1ccccc1)NC(=O)NCc1ccco1,inactive
9,CC(CC(=O)O)C(=O)c1ccc(Cl)c([N+](=O)[O-])c1 (stereo not given),inactive
10,COc1cc(OC)c(NC(=O)c2c3c(nn2C)-c2ccccc2SC3)cc1Cl,inactive
11,CC(=O)Nc1ccn(Cc2c(F)cccc2Cl)n1,inactive
12,O=C(CCSc1ccccc1)N1CCN(c2ccccc2F)CC1,11.2 µM (active)
13,Cc1ccc(Nc2c(-c3ccc(Cl)cc3)nc3sccn23)c(C)c1,inactive
14,COc1ccc(CNC(=O)Cn2nnc(-c3ccc(S(C)(=O)=O)cc3)n2)cc1,inactive
15,COC(=O)c1cn(-c2ccccc2)nc1-c1cccnc1,inactive
16,CNC(=S)N1N=C(c2ccccc2)CC1c1ccc(Br)cc1 (stereo not given),inactive
17,COc1cccc(C(=O)N(Cc2cccc(Cl)c2)Cc2ccco2)c1,inactive
18,Cc1nc2nc(NCc3cccc(Br)c3)[nH]n2c(=O)c1Cc1ccccc1,inactive
19,COc1ccccc1-c1cc(C(=O)N2CCCCC2)no1,14.1 µM (active)
20,O=C(NCCCN1CCN(c2cccc(Cl)c2)CC1)c1nnc(Cc2ccc(F)cc2Cl)o1,inactive
21,CCn1c(SCC(=O)Nc2nccs2)nnc1-c1ccncc1,inactive
22,CC(=O)N1CCc2cc(Br)cc(S(=O)(=O)CCC(=O)NCCc3ccc(Cl)cc3)c21,inactive
23,Cc1ccc(NS(=O)(=O)c2ccc3c(c2)CC(=O)N3)cc1Cl,inactive
24,COc1ccccc1NC(=O)C1=C(C)NC(=O)NC1c1ccc(C)s1 (stereo not given),inactive
25,CC(=O)c1sc(NC(=O)C2=NN(c3ccccc3)C(=O)CC2)nc1C,inactive
26,Cc1ccccc1C(=O)Nc1ccc(N2CCCCCC2)cc1,12.6 µM (active)
27,CN(c1ccccc1)S(=O)(=O)c1ccc(Cl)c(C(=O)NCCc2c[nH]c3ccccc23)c1,inactive

row,Structure (SMILES),Potency
1,COc1ccc(C2(Nc3cccc(F)c3)C(=O)c3ccccc3C2=O)cc1,inactive
2,c1ccc(CN=C2Nc3ccccc3CS2)nc1,12.6 µM (active)
3,CCOc1ccc2nc(N3CCCC(C(=O)Nc4cc(C)ccc4C)C3)sc2c1 (stereo not given),14.1 µM (active)
4,COc1ccc(OCc2cccc(C(=O)N3CCCC3)c2)cc1,2.51 µM (active)
5,CCc1ccccc1NC(=O)CSc1nnc(-c2ccncc2)o1,inactive
6,Cc1cc(C)cc(OCC(=O)Nc2nc(-c3ccc(F)cc3)ns2)c1,inactive
7,CCN(CC)S(=O)(=O)c1cc(C(=O)Nc2ccccn2)ccc1C,22.4 µM (active)
8,Cc1c(CNC2CCCCC2)c(C(=O)O)c(C)n1Cc1cccc(Cl)c1,inactive
9,COC(=O)c1ccc(CSc2ccccc2C)o1,8.91 µM (active)
10,CCOc1ccc(-c2cc(C)n3nc(C(=O)Nc4ccc(C)c(C)c4)cc3n2)cc1,inactive
11,CCc1cccc(NC(=O)CSc2nccn2C)c1,inactive
12,Cc1cccc(CC(=O)N2CC(=O)Nc3ccc(F)cc3C2c2ccccc2)c1 (stereo not given),inactive
13,COC(=O)c1c(NC(=O)c2cc(=O)c3c(C)cc(C)cc3o2)sc2c1CCCC2,inactive
14,COc1ccc(CCNC(=O)CCc2c(C)nc3c(c(C)nn3-c3ccc(C)c(C)c3)c2C)c(OC)c1OC,inactive
15,COc1ccccc1NC(=O)/C=C/C(N)=O,inactive
16,CC(CCCc1ccccc1)NC(=O)c1nn(-c2ccc(Cl)cc2)nc1CO (stereo not given),inactive
17,Cn1c2ccccc2c(=O)c2c(=O)n(Cc3ccco3)c(COc3ccccc3)nc21,35.5 µM (active)
18,CCOc1ccc2nc(SC(CC)C(=O)Nc3cc(C)on3)sc2c1 (stereo not given),inactive
19,COc1ccc(/C=C/C(=O)Nc2ccc3c(c2)OCCO3)cc1OC,inactive
20,O=C(c1cc(-c2ccc(F)cc2)on1)N1CCN(c2ccc(F)cc2)CC1,inactive
21,O=C(c1cn(-c2ccccc2)nc1-c1cccnc1)N1CCCCC1,inactive
22,S=C(NCc1ccc2c(c1)OCO2)NCc1ccco1,inactive
23,COc1ccccc1OCc1nc2ccccc2s1,3.16 µM (active)
24,O=C(O)CCCCc1nc2ccccc2s1,inactive

# From PubChem BioAssay AID1458 (National Center for Advancing Translational Sciences (NCATS), 2008)
